Data from PubChem BioAssay (NCATS).
Values joined by “and” are separate entries in the source; they are usually repeats but may differ in a detail not shown here. Identical values can stand only once. Records with an inconclusive call do not appear. The source holds several records for some structures; these can differ, active in one and inactive in another. Active and inactive are the calls of the source. Calls come from the whole dose curve; as a rule, active = well fitted curve in the direction sought with a large enough effect; inconclusive = small, poorly fitted or top-dose-only effect, or another doubt; inactive = no such curve, though single readings can be large; an effect the other way counts as inactive or inconclusive.

Key:
[1] = P-glycoprotein substrates identified in KB-3-1 adenocarcinoma cell line, qHTS therapeutic library screen (AID 1346986); note: nearly all actives have a fitted effect of over 60% in size;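 note: potency is the fitted concentration of half-maximal effect; potency is for cytotoxicity meaning loss of cell viability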
In short: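 Resistance attributable to P-gp was assessed by comparing AC50 in KB-8-5-11 with parental KB-3-1 and by tariquidar reversal. Cells were exposed 72 h and viability read by CellTiter-Glo.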

[2] = P-glycoprotein substrates identified in KB-8-5-11 adenocarcinoma cell line, qHTS therapeutic library screen (AID 1346987); note: nearly all actives have a fitted effect of over 65% in size; note: potency is the fitted concentration of half-maximal effect
In short: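 Steps: plate 500 KB-8-5-11 cells/well in DMEM + 10% FCS (colchicine removed); pin compounds in dose-response; incubate 72 h, 37 degree C, 5% CO2; add CellTiter-Glo, 5 min; read luminescence.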

[3] = qHTS of pediatric cancer cell lines to identify multiple opportunities for drug repurposing: Primary screen for TC32 cells (AID 1347089); note: nearly all actives have a fitted effect of over 60% in size
In short: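 Luminescent CellTiter-Glo read-out of metabolically active TC32 cells after 48 h compound exposure. Primary: MIPE 11-point, 0.78 nM–46 µM; NPC 8-point, 0.59 nM–46 µM. Confirmatory: 11-point dilutions.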

[4] = qHTS of pediatric cancer cell lines to identify multiple opportunities for drug repurposing: Primary screen for DAOY cells (AID 1347090); note: nearly all actives have a fitted effect of over 55% in size; note: potency is the fitted concentration of half-maximal effect
In short: (§1)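 Eight- or eleven-point concentration series, 48 h treatment at 37 degrees C in growth media; readout CellTiter-Glo luminescence. Potency and efficacy were taken from the concentration-response curves.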

[5] = qHTS of pediatric cancer cell lines to identify multiple opportunities for drug repurposing: Primary screen for SJ-GBM2 cells (AID 1347091); note: potency is the fitted concentration of half-maximal effect
In short: as §1

[6] = qHTS of pediatric cancer cell lines to identify multiple opportunities for drug repurposing: Primary screen for A673 cells (AID 1347092); note: nearly all actives have a fitted effect of over 45% in size; note: potency is the fitted concentration of half-maximal effect
In short: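 A673 cells (500-1,000 cells/well in growth media) were pre-incubated 5 h at 37 degrees C, then exposed to compounds for 48 h. Viability was read as CellTiter-Glo luminescence; concentration-response curves came directly from the primary screen.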

[7] = qHTS of pediatric cancer cell lines to identify multiple opportunities for drug repurposing: Primary screen for NB-EBc1 cells (AID 1347095); note: potency is the fitted concentration of half-maximal effect
In short: (§2)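 Primary screen of approved and investigational compounds on cells in growth media at 37 degrees C, 5% CO2. MIPE set at 11-point and NPC set at 8-point dilutions; viability scored by ATP-based luminescence at 48 hours.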

[8] = qHTS of pediatric cancer cell lines to identify multiple opportunities for drug repurposing: Primary screen for U-2 OS cells (AID 1347096); note: nearly all actives have a fitted effect of over 50% in size; note: potency is the fitted concentration of half-maximal effect
In short: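 Cells (500-1,000/well) in growth media were settled 5 h at 37 degrees C, then given compounds for 48 h. Viability was read as CellTiter-Glo luminescence. Primary runs used MIPE at 11 points (0.78 nM-46 µM) and NPC at 8 points (0.59 nM-46 µM); follow-ups used 11 points.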

[9] = qHTS of pediatric cancer cell lines to identify multiple opportunities for drug repurposing: Primary screen for SK-N-SH cells (AID 1347098); note: nearly all actives have a fitted effect of over 65% in size; note: potency is the fitted concentration of half-maximal effect
In short: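 Cells (500-1,000/well) rested 5 h, then received compounds for 48 h; metabolically active cells were measured by CellTiter-Glo luminescence. Final concentrations spanned up to 46 µM (MIPE, 11-point) or 0.59 nM-46 µM (NPC, 8-point) in primary screens, 11-point in follow-ups.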

[10] = qHTS of pediatric cancer cell lines to identify multiple opportunities for drug repurposing: Primary screen for Saos-2 cells (AID 1347097); note: nearly all actives have a fitted effect of over 40% in size; note: potency is the fitted concentration of half-maximal effect
In short: as §2

[11] = qHTS of pediatric cancer cell lines to identify multiple opportunities for drug repurposing: Primary screen for BT-37 cells (AID 1347094); note: potency is the fitted concentration of half-maximal effect
In short: as §2

[12] = qHTS of pediatric cancer cell lines to identify multiple opportunities for drug repurposing: Primary screen for SK-N-MC cells (AID 1347093); note: potency is the fitted concentration of half-maximal effect
In short: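 Metabolically active cells were quantified by ATP-dependent luminescence (CellTiter-Glo, 15 min at room temperature) following 48 h treatment. Cells had been plated at 500-1,000 per well and settled for 5 h beforehand.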

[13] = NS1 protein of Zika virus - qHTS assay to identify small molecule inhibitors in human HEK 293 cells (AID 1347053); note: nearly all actives have a fitted effect of over 55% in size; note: potency is the fitted concentration of half-maximal effect
In short: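 HEK 293 cells, seeded 20 h at 37 C, were pretreated with compound 1 h, then infected with ZIKV MR766 (MOI = 0.5) for 24 h. NS1 was read by TR-FRET with two anti-NS1 antibodies, normalized to uninfected and infected wells.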

Measured: Potency

CCCCC[C@H](O)C=C[C@H]1[C@H](O)CC(=O)[C@H]1CC=CCCCC(=O)O
not listed: [10] | [11] | [12] | [13]
inactive: all other assays above

CN1CCN(c2cccc(Nc3nc4c(-c5ccc(S(C)(=O)=O)cc5)cccn4n3)c2)CC1
inactive and 23.1 µM (active): [1]
inactive and 20.6 µM (active): [2]
active: [6] 9.35 µM | [10] 18.7 µM
inactive: [3] | [4] | [8]

CN1C(=O)C[C@H](C(=O)N[C@@H](Cc2cnc[nH]2)C(=O)N2CCC[C@@H]2C(N)=O)NC1=O
inactive: [1] | [2] | [3] | [5] | [8] | [10] | [9]
active: [11] 24.3 µM

CN(C)c1ccc(-c2nc3ncc(Cl)c(N4CCN(CC(=O)Nc5nccs5)CC4)c3[nH]2)cc1
inactive: [1] | [2] | [3] | [4] | [8]
active: [5] 14.8 µM | [7] 2.35 µM | [10] 14.8 µM

COc1ccc(Cn2ccc3ccc(C(=O)NO)cc32)cc1
active: [6] 14.8 µM | [12] 5.9 µM | [7] 8.33 µM | [9] 21.5 µM
inactive: [1] | [3] | [5] | [10]

CC[C@H](NC(=O)[C@H](C)NC)C(=O)N1C[C@@H](O)C[C@H]1Cc1c(-c2[nH]c3cc(F)ccc3c2C[C@H]2C[C@H](O)CN2C(=O)[C@H](CC)NC(=O)[C@H](C)NC)[nH]c2cc(F)ccc12
active: [4] 2.35 µM | [5] 0.0469 µM | [6] 0.0118 µM | [12] 1.18 µM | [11] 0.217 µM | [10] 0.372 µM
inactive: [1] | [2] | [3] | [8]

CN(C)CCCNC(=O)c1ccc(-c2cc(O)c3ncccc3c2)cc1
active: [1] 18.4 µM | [6] 23.5 µM
inactive: [13] | [3] | [4] | [5] | [12] | [8]

COc1cc2ncnc(Nc3cc(Br)c(O)c(Br)c3)c2cc1OC
active: [6] 0.0118 µM | [12] 0.0066 µM | [10] 20.9 µM
inactive: [1] | [2] | [13] | [3] | [8]

C[C@@H](NC(=O)c1ncnc(N)c1Cl)c1ncc(C(=O)Nc2cc(C(F)(F)F)c(Cl)cn2)s1
active: [6] 18.7 µM | [12] 16.6 µM | [7] 14.8 µM | [9] 19.2 µM
inactive: [1] | [2] | [13] | [3] | [8]

O=c1[nH]c(=O)n([C@H]2C[C@@H](O)[C@@H](CO)O2)cc1I
not listed: [3]
inactive: all other assays above

O=C(CO)N1CCC(c2[nH]nc(-c3ccc(Cl)cc3)c2-c2ccncn2)CC1
not listed: [5] | [10] | [11] | [13]
inactive: all other assays above

Nc1[nH]nc2nnc(-c3c(-c4ccccc4)nn4ccccc34)cc12
active: [6] 1.48 µM | [12] 0.0332 µM | [11] 2.73 µM | [7] 3.32 µM | [10] 9.35 µM | [9] 4.29 µM
inactive: [1] | [2] | [13] | [3]

CCC(=O)OCC(=O)[C@@]1(OC(=O)CC)[C@@H](C)C[C@@H]2[C@H]3CCC4=CC(=O)C=C[C@]4(C)[C@@]3(F)[C@@H](O)C[C@@]21C
active: [4] 1.18 µM | [6] 1.87 µM | [12] 0.0372 µM | [10] 0.187 µM
inactive: [1] | [3] | [8]

COc1ccc2ccc(=O)oc2c1CC=C(C)C
inactive: [1] | [2] | [3] | [5]
active: [12] 9.35 µM | [10] 18.7 µM

CNC(=O)c1cc(COc2nnc(Nc3ccc(Cl)cc3)c3ccoc23)ccn1
active: [4] 23.5 µM | [5] 20.9 µM | [12] 23.5 µM | [7] 23.5 µM | [10] 18.7 µM
inactive: [1] | [2] | [3]

Cc1ccc(NC(=O)c2ccc(CN3CCN(C)CC3)cc2)cc1Nc1nc(-c2cccnc2)cs1
active: [6] 11.8 µM
inactive: [1] | [3] | [7]

Nc1ncnc2c1ncn2[C@@H]1O[C@H](CO)[C@@H](O)[C@@H]1O
inactive: [1] | [2] | [13]
active: [5] 2.35 µM | [6] 0.935 µM | [12] 0.833 µM | [11] 5.44 µM | [7] 3.32 µM | [8] 14.8 µM | [10] 2.96 µM | [9] 15.2 µM

COc1ccc(-c2cc3nccn3c(Nc3ncccc3C(N)=O)n2)cc1OC
inactive: [3]
active: [1] 6.51 µM | [5] 1.18 µM | [6] 1.48 µM | [12] 1.66 µM | [7] 2.64 µM | [10] 1.05 µM

O=C1NC(=O)C(c2cnc3ccccn23)=C1c1cn2c3c(cccc13)CN(C(=O)N1CCOCC1)CC2
inactive: [8]
active: [1] 5.8 µM | [13] 0.59 µM | [4] 0.0235 µM | [5] 0.0235 µM | [12] 0.0235 µM | [11] 19.3 µM | [7] 0.0166 µM
